Most compounds without a hit are left out; they make up all but 21% or so of the library.
Pf growth 96h = P. falciparum growth inhibition at 96 hour, primary screen for plastid delayed-death inhibitors; P. falciparum luciferase reporter growth, 96 h; Potency, µM (doses to about 28.7 µM), inactives show at the top dose activity change, negative = inhibition, actives largely listed as inhibitors; 320,000 compounds, 6.9% hits; AID 504834; note: potency is the fitted concentration of half-maximal effect; % is set by controls: 0 for no effect and ±100 for the full control effect
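Parasite growth measured via integrated firefly luciferase reporter in P. falciparum. Infected erythrocytes at 2% hematocrit, 0.05% parasitemia final were treated 96 hours at 37 C under 5% CO2, and luminescence was read.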
Pf growth 48h = inhibits P. falciparum growth in the first generation, 48 h | P. falciparum luciferase growth in erythrocytes, 48 h | Potency, µM (doses to about 28.7 µM), inactives show top-dose activity change, negative = inhibition, hits mostly inhibitors | 310,000 compounds, 5.9% hits; note: potency is the fitted concentration of half-maximal effect; % is set by controls: 0 for no effect and ±100 for the full control effect
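Compounds are pin-transferred into medium, infected erythrocytes (2% hematocrit, 0.1% parasitemia final) are added, and plates sit one parasite generation at 37 C in 5% CO2. Detection reagent is then added and luminescence measured.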
SARS PLP yeast = blocks SARS-CoV papain-like protease in a yeast assay. S. cerevisiae expressing SARS-CoV PLpro, growth rescue. Potency, µM (highest dose often 32.9 µM), without a hit: at the top dose activity, positive = growth rescue, hits mostly activators. 330,000 compounds, 0.19% hits. AID 485353; calls by dose curve; note: potency is the fitted concentration of half-maximal effect; 0% is about no effect; nearly all actives have a fitted effect of over 55% in size
CHX counter = affects cycloheximide protein synthesis inhibition readout, counter-screen; cell reporter, cycloheximide protein synthesis inhibition counterscreen; 300,000 compounds, 12% hits; AID 2314; max response, %; in the data active = max response mostly above about 13%, no sharp cut-off; inactive = mostly below about 14%; note: read at 38.3 µM for the half of the compounds with a filed dose; 0% is about no effect
NS1 inh = inhibitors of influenza NS1 protein function. Potency, µM (series often up to 46.1 µM), inactives show at the top dose activity, positive = more growth. 270,000 compounds, 0.4% hits. AID 2326; calls by dose curve; note: potency is the fitted concentration of half-maximal effect; actives are rising curves; nearly all actives have a fitted effect of over 50% in size
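Recovery from NS1-induced slow growth read by OD600 in budding yeast switched to galactose assay medium (pH 6.0, -URA) at 1:100 dilution. Compound 23 nl per well; the matching strain lacking NS1 serves as control.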
Shiga toxin inh = inhibitors of Shiga toxin in Vero cells; Vero cells, Shiga toxin protein synthesis inhibition reporter; inhibition, % at 38.7 µM; 290,000 compounds, 9.2% hits; AID 2315; in the data active = inhibition mostly above about 28%, no sharp cut-off; inactive = mostly below about 43%; note: 0% is about no effect
The depositor's hits bear a star; i = inactive; ? = inconclusive; nt = no result given; [ ] = another dose, or the depositor's remark. Unless noted, calls come from the whole dose curve; as a rule, active = well fitted inhibition curve with a large enough effect; inconclusive = small, poorly fitted or top-dose-only effect, or another doubt; inactive = no such curve, though single readings can be large or run the other way.

SMILES | Pf growth 96h | Pf growth 48h | SARS PLP yeast | CHX counter | NS1 inh | Shiga toxin inh
O=C(CCN1C(=O)c2ccccc2C1=O)N1CCOCC1 | 5% | -6% | 4% | -3 | 0% | -5
CCOC(=O)Cc1cc(=O)n2[nH]cc(-c3cccc(Br)c3)c2n1 | 18% | 10% | 0% | 1 | 7% | -12
COc1ccccc1NC(=O)Nc1nc(CC(=O)NCc2ccccn2)cs1 | 12% | -2% | 1% | nt | nt | nt
CC(C)(C)c1ccc(OCCC(=O)Nc2ccc(N3CCOCC3)cc2N2CCOCC2)cc1 | ? | ? | 1% | nt | nt | nt
CC(C)c1ccc(NC(=O)CCNC(=O)Cn2ccc3ccccc3c2=O)cc1 | 36% | 21% | 1% | -7 | 16% | -4
NCCC[C@@H](N)C(=O)O | nt | nt | nt | nt | 0% | nt
O=C(N/N=C/c1cccc(Cl)c1)C1CCCC1 | ? | 26% | ? | 35* | -17% | 54*
Cc1cc(C)c(-c2csc(NC(=O)C3=COCCO3)n2)c(C)c1 | ? | 9.3µM* | -27% | nt | nt | nt
CC(=O)c1cnc(Nc2nc(C)c3cc(C)c(C)cc3n2)nc1C | 13µM* | 2% | 6% | -1 | -3% | 24
CC(=O)Oc1ccc(Oc2ccc(-c3noc(C)n3)cc2)cc1 | nt | 61% | -4% | 32* | -16% | 83*
CCOc1ccc(CCNC(=O)c2ccc(CS(=O)Cc3ccccc3Cl)o2)cc1 (stereo not drawn) | -17% | -2% | -15% | 16* | -2% | 35
Cc1ccc2nc(N3C(=O)C(O)=C(C(=O)c4ccco4)C3c3cccs3)sc2c1 (stereo not drawn) | 371% | 59% | -17% | 34* | -45% | 68*
COc1cc(C(=O)Nc2ccc(O)cc2C(=O)O)ccc1OC(C)=O | 4% | 34% | -4% | -3 | 13% | -16
CC(C)NC(=O)c1ccccc1NC(=O)C1CCCO1 (stereo not drawn) | -12% | nt | -6% | -2 | 5% | -5
Cc1ccc(C[n+]2cc(-c3ccc(Cl)cc3)n3c2CCC3)cc1 | 0.41µM* | 1µM* | 0% | 1 | -1% | 9
COc1ccc2cc(-c3[nH]ncc3CN3CCCCO3)ccc2c1 | i | 99% | -2% | 20* | -3% | 57*
Cc1ccc(NC(=O)Cn2c(=O)oc3cc(S(=O)(=O)N4CCC(C)CC4)ccc32)cc1C | 24% | nt | -9% | -5 | 14% | -4
CCCN(CCC)CCNC(=O)CCC(=O)Nc1ccc2nc(N3CCOCC3)cc(C)c2c1 | ? | 63% | 4% | 40* | 2% | 75*
COc1ccc(-c2csc(NC(=O)CSC(C)C(=O)Nc3cc(C)on3)n2)cc1OC (stereo not drawn) | ? | ? | 1% | nt | nt | nt
Cc1nnc(SCC(=O)Nc2cccc(C(F)(F)F)c2)[nH]c1=O | ? | 20% | -14% | 1 | -7% | 15
CC(C)CNC(=S)NC(=O)c1ccc(Cl)cc1Cl | -6% | -7% | ? | 43* | -12% | 54*
Cc1ccc(S(=O)(=O)N2CCC(C(=O)OCC(=O)NC(C)c3ccc(F)cc3)CC2)cc1C (stereo not drawn) | 14% | -23% | -13% | nt | nt | nt
CCCC(=O)Nc1nc2ccc(OC)cc2s1 | 66% | 35% | -21% | 75* | -5% | 104*
CCOC(=O)c1ccccc1NC(=O)CSc1nnc(COc2ccccc2C)n1C | ? | 13µM* | -2% | 2 | -13% | -8
CCOC(=O)c1ccc(N/C=C/C(=O)c2ccco2)cc1 | 97% | nt | -8% | 40* | -69% | 66*
SMILES | Pf growth 96h | Pf growth 48h | SARS PLP yeast | CHX counter | NS1 inh | Shiga toxin inh
CCN(CC(=O)Nc1ccc(S(=O)(=O)N2CCCC2)cc1)Cc1ccccc1 | ? | 13µM* | 2% | nt | nt | nt
CN1CCN(c2ccc(C(=O)c3ccccc3)cc2[N+](=O)[O-])CC1 | ? | 47% | 2% | 40* | 0% | 32*
Cc1ccnn1CCC(=O)N1CCCC(CCC(=O)N2CCN(c3ccccn3)CC2)C1 (stereo not drawn) | 0% | -16% | 0% | -3 | 4% | -1
CCOC(=O)N1CCN(c2ccc(S(=O)(=O)N(Cc3ccccc3)Cc3ccccc3)cn2)CC1 | -29% | 13µM* | ? | -1 | -36% | -4
CC(=O)N(C1=C(Cl)C(=O)c2ccccc2C1=O)C1CCCCC1 | ? | ? | -5% | 0 | -92% | -6
O=C1CCCC2=C1C(c1cccs1)Nc1ccccc1N2 (stereo not drawn) | 41% | 11% | 6% | -3 | -3% | 13
COc1ccc(C(=O)C[n+]2cccc3cc(OC)ccc32)cc1 | ? | 9.3µM* | -2% | 3 | -1% | -8
COCC1CCCCN1Cc1cn[nH]c1-c1ccc2cc(OC)ccc2c1 (stereo not drawn) | -28% | -6% | 0% | 19* | 3% | 32*
COc1cccc(C(=O)Nc2ccccc2-c2ccccc2)c1 | -7% | ? | 0% | nt | nt | nt
CCOC(=O)c1ccc(N2C(=O)C3CC=CCC3C2=O)cc1 (stereo not drawn) | 25% | 18% | -5% | 19* | 6% | 21
COc1cccc(C(c2nnnn2Cc2ccccc2)N2CCN(C(=O)c3ccco3)CC2)c1OC (stereo not drawn) | ? | 9.3µM* | 1% | -1 | -18% | -4
CC(Sc1nnc2ccccn12)C(=O)N1CCc2ccccc2C1 (stereo not drawn) | 42% | nt | 4% | 20* | -8% | 59
CCOC(=O)C1CCCN(Cc2cc(=O)oc3cc(C)c(C)cc23)C1 (stereo not drawn) | 23% | -26% | -4% | 37* | nt | 28
COc1ccc(C(=O)N2CCN(Cc3ccc(OC)c(OC)c3)CC2)cc1 | 4% | -1% | 1% | -3 | -10% | -9
O=C(c1ccccc1)c1ccccc1 | 6% | 8% | -2% | 3 | nt | -3

Assay outcomes deposited in PubChem BioAssay by National Center for Advancing Translational Sciences (NCATS).
